Results filed as inconclusive are left out. Entries that show only a call come without a potency. Active and inactive are the calls of the source. The call rests on the fitted dose curve; tested in HEK293 reporter line.
Experiment: qHTS for Inhibitors of the Functional Ribonucleoprotein Complex (vRNP) of Lassa (LASV) Arenavirus: Viability assay - alamar blue signal for LASV Primary Screen (AID 1347083); further: nearly all actives have a fitted effect of over 80% in size
Settings: cell viability, alamar blue fluorescence (LASV minigenome counter-screen); series mostly up to 57.5 µM
Potency means the concentration at half of the fitted maximal effect.

Structure (SMILES) | Potency
CO[C@H]1O[C@@H]2O[C@@]3(C)CC[C@@H]4[C@@H](C)CC[C@@H]([C@H]1C)[C@@]24OO3 | inactive
CCN(CC)CCCCNc1ncc2c(n1)N(C)C(=O)N(c1c(Cl)c(OC)cc(OC)c1Cl)C2 | 34.3 µM (active)
COc1ccc([C@@H]2CC(=O)c3c(O)cc(O[C@@H]4O[C@H](CO)[C@@H](O)[C@H](O)[C@H]4OC4O[C@@H](C)[C@H](O)[C@@H](O)[C@H]4O)cc3O2)cc1O (stereo partly specified) | inactive
COC(=O)C1C2CC3c4[nH]c5cc(OC)ccc5c4CCN3CC2CC(O)C1OC (stereo unspecified) | inactive
CCCCCC(=O)N[C@@H](c1ccccc1)[C@@H](O)C(=O)O[C@H]1C[C@@]2(O)[C@@H](OC(=O)c3ccccc3)C3[C@](C)(C(=O)[C@H](O)C(=C1C)C2(C)C)[C@@H](OC1OCC(O)C(O)C1O)C[C@H]1OC[C@@]31OC(C)=O (stereo partly specified) | inactive
CON=C(C(=O)N[C@@H]1C(=O)N2C(C(=O)O)=C(CSC(=O)c3ccco3)CS[C@H]12)c1csc(N)n1 | inactive
COC(/C(C)=C/C=C/C(C)=C/c1coc(C)n1)C(C)C1CC(O)C2(C)OC2C=CC(C)C2CC(CC(=O)O2)CC2OC2C(=O)O1 (stereo unspecified) | inactive
O=C1NC(=O)C(=Cc2ccc3c(c2)OC(F)(F)O3)S1 | inactive
Oc1ccc(C2CCN(c3ccnc4ccccc34)CC2)cc1O | 6.85 µM (active)
O=C(O)CCNc1cc(N2CCc3ccccc3CC2)nc(-c2ccccn2)n1 | inactive
CNC(=O)Nc1ccc(Cl)c(Cl)c1 | inactive
CC(=O)c1ccc[nH]1 | inactive
CC(=O)O[C@@]12CO[C@@H]1C[C@H](OC1OCC(O)C(O)C1O)[C@@]1(C)C(=O)[C@H](O)C3=C(C)[C@@H](OC(=O)[C@H](O)[C@@H](NC(=O)c4ccccc4)c4ccccc4)C[C@@](O)([C@@H](OC(=O)c4ccccc4)C12)C3(C)C (stereo partly specified) | 20 µM (active)
O=c1c(-c2ccc(O)cc2)coc2c(C3OC(CO)C(O)C(O)C3O)c(O)ccc12 (stereo unspecified) | inactive
C=CC(C)(C)c1c2occc2c(O)c2ccc(=O)oc12 | inactive
CCCCCOC(=O)Nc1nc(=O)n([C@@H]2O[C@H](C)[C@@H](O)C2O)cc1F (stereo partly specified) | inactive
